Screens (PubChem BioAssay)
Only some compounds are listed: those with a hit (about 21% of all), similar ones and a draw of the others.
NS1 inh: blocks influenza NS1 protein function | Potency, µM (highest dose often 46.1 µM), for the others: at the highest dose activity, positive = more growth | actives 0.4% (n = 270,000) | AID 2326; calls by dose curve; also: potency is read from the fitted curve at half-maximal effect; actives are rising curves; nearly all actives have a fitted effect of over 50% in size
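S. cerevisiae expressing influenza A NS1, grown in glucose, washed, then diluted 1:100 into pH 6.0 -URA galactose medium with 23 nl compound. Growth recovery read as OD600; NS1-free strain serves as control.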
Pf growth 48h: inhibits P. falciparum growth in the first generation, 48 h; Potency, µM (titrated, usually from 28.7 µM), for inactives: at the top dose activity change, negative = inhibition, usual class: inhibitors; P. falciparum luciferase growth in erythrocytes, 48 h; actives 5.9% (n = 310,000); also: potency is read from the fitted curve at half-maximal effect; % is scaled to controls: 0 for no effect and ±100 for the full control effect
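Luciferase-expressing P. falciparum in infected erythrocytes (2% hematocrit, 0.1% parasitemia final) in RPMI 1640/0.5% Albumax were exposed to compound for 48 hours at 37 C, 5% CO2; growth read as luminescence.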
Pf growth 96h: inhibits malaria parasite growth, 96 h; Potency, µM (highest dose often 28.7 µM), for the others: top-dose activity change, negative = inhibition, most hits filed as inhibitors; actives 6.9% (n = 320,000); P. falciparum luciferase reporter growth, 96 h; also: potency is read from the fitted curve at half-maximal effect; % is scaled to controls: 0 for no effect and ±100 for the full control effect
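Cell-based qHTS: luciferase-tagged P. falciparum in erythrocytes (2% hematocrit, 0.05% parasitemia final) incubated with compounds for 96 hours, 37 C, 5% CO2; luciferase detection reagent then added and luminescence measured.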
Shiga inhibitor: Shiga toxin inhibition | AID 2315 | actives 9.2% (n = 290,000) | inhibition, % at 38.7 µM | Vero cells, Shiga toxin protein synthesis inhibition reporter; in the data active = inhibition mostly above about 28%, no sharp cut-off; inactive = mostly below about 43%; also: 0% is about no effect
CHX counter: affects cycloheximide protein synthesis inhibition readout, counter-screen. cell reporter, cycloheximide protein synthesis inhibition counterscreen. actives 12% (n = 300,000). max response, %. AID 2314; in the data active = max response mostly above about 13%, no sharp cut-off; inactive = mostly below about 14%; also: read at 38.3 µM for the half of the compounds with a filed dose; 0% is about no effect
* = called active by the depositor; ? = inconclusive; . = no result given; [ ] = dose if it differs, or a comment. Unless noted, calls follow the shape of the dose curve; as a rule, active = well fitted inhibition curve with a large enough effect; inconclusive = small, poorly fitted or top-dose-only effect, or another doubt; inactive = no such curve, though single readings can be large or run the other way.

SMILES	NS1 inh	Pf growth 48h	Pf growth 96h	Shiga inhibitor	CHX counter
CCn1c(/C=C/c2ccc(O)c(O)c2)nc2ccccc2c1=O	22%	?	?	2	0
CN1CCC(N(C)C(=O)COc2ccccc2Cl)CC1	.	-14%	?	.	.
CN(C)CCN(C(=O)c1ccc2ccccc2c1)c1nc2c(F)cc(F)cc2s1	-51%	27%	4%	-2	9
O=S(=O)(c1cccc(-c2nc3ccccc3s2)c1)N1CCOCC1	5%	.	?	2	14
CC(C)(C)NC(=O)C(c1ccccn1)N(C(=O)C1CSC(=O)C1)c1ccccc1F (configuration not stated)	3%	23%	-12%	6	-4
CCCS(=O)(=O)N1CCC(C(=O)NCCN(C)Cc2ccccc2)CC1	-7%	18%	15µM*	10	-2
COc1ccccc1-c1cc(C(=O)N2CCc3ccccc3C2)c2ccccc2n1	-5%	?	?	-8	-1
CC(=O)c1ccc(N2CCN(C(=O)C3CCC3)CC2)cc1	0%	-14%	9%	-6	14*
COc1ccc(NC(C)=O)cc1S(=O)(=O)N1CCN(C/C=C/c2ccccc2)CC1	.	-13%	5%	-4	-3
N#Cc1c(NC(=O)C2CC2)sc2c1CCCCC2	-12%	78%	107%	37*	31*
Cc1c(C(=O)Nc2ccc(F)c(F)c2)oc2ccc(S(=O)(=O)N3CCCCC3)cc12	0%	13µM*	.	24	1
O=c1c2ccccc2[nH]c(=S)n1Cc1ccccc1	21%	0%	?	.	-1
CCOC(=O)c1sc(Nc2nc(OC)cc(OC)n2)nc1C	5%	?	-17%	-3	7
CN(C)c1ccc(C(=S)N2CCN(Cc3ccccc3)CC2)cc1	-2%	14%	1%[5.75 µM]	-9	-1
O=C(CSCc1c(Cl)cccc1Cl)NCc1ccco1	3%	?	13µM*	2	-1
N#Cc1ccc(NC(=O)Nc2cccc(C#N)c2)cc1	-5%	12µM*	6.6µM*	13	-1
Cc1ccccc1NC(=S)N(CCCN1CCC(C)CC1)Cc1ccco1	-9%	-26%	13µM*	-4	-1
O=C1CN(C(=O)CSc2nnnn2-c2ccc(Cl)cc2)c2ccccc2N1	-8%	4.7µM*	54%	10	1
O=C(CN1CCN(Cc2ccccc2Cl)C1=O)NCc1ccco1	0%	6%	3.3µM*	-16	-2
COc1cc(C(=O)O/N=C(\N)c2cccc([N+](=O)[O-])c2)cc(OC)c1OC	1%	-18%	0%	8	6
Cc1cc(NC(=O)c2ccccc2)ccc1NC(=O)Cc1ccccc1	10%	-12%	4.1µM*	.	-2
Cc1cc(C)c(NC(=O)c2ccc(CN3CCc4ccccc4C3)cc2)c(C)c1	2%	.	7.4µM*	-4	7
c1cc(CNc2ccc(N3CCOCC3)cc2)ccn1	13%	.	?	49*	33*
O=C(NC1=NCCS1)c1ccc(Cl)c(S(=O)(=O)N2CCCC2)c1	.	?	?	-10	4
FC(F)(F)c1ccccc1NC(=S)Nc1cccc(Cl)c1	-10%	-9%[5.75 µM]	?	-3	-6
SMILES	NS1 inh	Pf growth 48h	Pf growth 96h	Shiga inhibitor	CHX counter
CCc1ccc(CN(C)C(=O)CCc2nnc(Cc3cccc(C)c3)o2)nc1	-2%	?	?	23	2
O=C(c1ccc(Cn2cc(Cl)cn2)cc1)N1CCN(c2ccccc2)CC1	-61%	-14%	7.4µM*	25	-1
CCOC(=O)c1sc(NC(=O)Nc2ccc(F)cc2)nc1C	-1%	81%	-22%	121*	93*
O=C(O)CCCC(=O)NCCCCc1ccccc1	-3%	3%	-19%	-4	8
NS(=O)(=O)c1ccc(NC(=O)/C=C/c2ccc3c(c2)OCO3)cc1	.	21%	31%	18	5
O=C1NC(=S)N/C1=C/C=C/c1ccccc1	.	10%	?	35	43*
COc1ccc(Cn2nnnc2C(c2ccccc2)N2CCN(C3CCCC3)CC2)cc1 (configuration not stated)	-4%	?	16%	3	-4
Cc1cc(OCc2cc(C(=O)N(C)CC3CCOCC3)no2)cc(C)c1Cl	-2%	-6%	?	46*	35*
COc1ccccc1N(CC(=O)NC1CCCC1)C(=O)CCC(=O)Nc1ccccn1	2%	-3%	38%	52	-6
